Results filed as inconclusive are left out. Activity calls are given as the source filed them. The calls were made as follows: active = hit-call score of the fitted dose curve at least 0.9, where 1 is the maximum; inconclusive = response in the unintended direction; inactive = score below 0.9.
Experiments:
[1] = TOX21_p53_BLA_p2_viability: Viability Assessment in the Tox21 HCT-116 p53 Agonism Beta-lactamase Assay, Phase 2 (AID 2283591);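 also: compound exposure lasted 16 h at 37 °C; actives lower the ATP signal meaning cytotoxicity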
Summary of the method: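 HCT116 p53-bla cells, 4000/well, dosed after 5 h plating (217-fold dilution of DMSO stocks) and incubated 16 h at 37C. Viability taken as cellular ATP by CellTiter-Glo luminescence after 30 min RT; signal loss marks cytotoxicity.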

[2] = molecular target: Cellular tumor antigen p53 (Homo sapiens) (UniProt P04637); assay: TOX21_p53_BLA_p2_ratio: Tox21 HCT-116 p53 Agonism Beta-lactamase Assay, Ratio, Phase 2 (AID 2283592)
Summary of the method: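 DMSO-normalized, positive-direction endpoint derived from the 460 nm/530 nm FRET ratio in HCT116 p53 beta-lactamase reporter cells exposed 16 h at 37C and loaded with CCF4-AM for 2 h.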

[3] = TOX21_p53_BLA_p3_viability: Viability Assessment in the Tox21 HCT-116 p53 Agonism Beta-lactamase Assay, Phase 3 (AID 2283593);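 also: cells exposed to compound for 16 h before reading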
Summary of the method: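 HCT116 cells, 4000/well, dosed 5 h after plating by pin transfer (217-fold dilution from DMSO stock) and incubated 16 h at 37C, 5% CO2. Viability read as ATP luminescence with CellTiter-Glo after 30 min at room temperature.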

[4] = molecular target: Cellular tumor antigen p53 (Homo sapiens) (UniProt P04637); assay: TOX21_p53_BLA_p3_ratio: Tox21 HCT-116 p53 Agonism Beta-lactamase Assay, Ratio, Phase 3 (AID 2283596)
Summary of the method: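 Cells were seeded at 4000/well, rested 5 h at 37C, then dosed with DMSO compound solutions (217-fold dilution) for 16 h. CCF4-AM substrate was loaded for 2 h at room temperature, and the 460/530 nm emission ratio was fitted for gain of signal versus DMSO.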

[5] = TOX21_p53_BLA_p4_viability: Viability Assessment in the Tox21 HCT-116 p53 Agonism Beta-lactamase Assay, Phase 4 (AID 2283597);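 also: hits lower the luminescence signal meaning cytotoxicity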
Summary of the method: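 In this multiplexed secondary endpoint, HCT116 cells (4000 per well, compound at 5 h, 16 h treatment) received CellTiter-Glo after the beta-lactamase read. Luminescence after 30 min RT reflects ATP, and falling signal marks cytotoxicity.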

[6] = TOX21_p53_BLA_p5_viability: Viability Assessment in the Tox21 HCT-116 p53 Agonism Beta-lactamase Assay, Phase 5 (AID 2283600)
Summary of the method: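 Here cell health was gauged by ATP levels in wells holding 4000 cells, each treated 16 h with DMSO-delivered compounds at 217-fold dilution; reduced luminescence marked toxicity.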

[7] = molecular target: Cellular tumor antigen p53 (Homo sapiens) (UniProt P04637); assay: TOX21_p53_BLA_p4_ratio: Tox21 HCT-116 p53 Agonism Beta-lactamase Assay, Ratio, Phase 4 (AID 2283601)
Summary of the method: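 HCT-116 p53 beta-lactamase reporter cells (4000/well) preincubated 5 h, then compound (217-fold dilution of DMSO stock) for 16 h at 37C. CCF4-AM substrate added 2 h at room temperature; 460/530 nm emission ratio fitted upward versus DMSO.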

[8] = molecular target: Cellular tumor antigen p53 (Homo sapiens) (UniProt P04637); assay: TOX21_p53_BLA_p5_ratio: Tox21 HCT-116 p53 Agonism Beta-lactamase Assay, Ratio, Phase 5 (AID 2283599)
Summary of the method: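 HCT-116 p53-bla cells (4000/well) plated 5 h, dosed with compound (217-fold DMSO dilution) for 16 h at 37 C; CCF4-AM substrate 2 h at room temperature. Activity is the 460/530 nm emission ratio (405 nm excitation), fitted in gain-of-signal direction versus DMSO.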

[9] = molecular target: Thyroid hormone receptor alpha (Rattus norvegicus) + Thyroid hormone receptor beta (Rattus norvegicus) (UniProt P18113+P63059); assay: TOX21_TR_LUC_GH3_Antagonist_Followup: Tox21 GH3 Thyroid Hormone Receptor Antagonism Luciferase Follow-Up Assay (AID 2283942)
Summary of the method: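 Luminescence read-out (ONE-Glo, 30 min at room temperature) in GH3 reporter cells challenged with 1.0 nM T3 final. Compounds ran at 92 uM to 5nM over 15 concentrations for 24 h; DMSO served as negative control and baseline.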

[10] = molecular target: THRA (gene 7067) (UniProt P10827); assay: TOX21_TRA_COA_Antagonist_Followup_ratio: Tox21 Thyroid Hormone Receptor alpha Antagonism through Coactivator Recruitment Follow-Up Assay, Ratio (AID 2283953)
Summary of the method: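 GST-TRα LBD 2.5 nM, BSA 0.10%, + cpd; then FITC-SRC-2 peptide 200 nM + Tb-anti-GST Ab 2 nM. TR-FRET ratio 520/495 nm. Norm: DMSO = 0%, T3 = 100%.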

[11] = molecular target: THRB (gene 7068) (UniProt P10828); assay: TOX21_TRB_BLA_Antagonist_Followup_ratio: Tox21 Thyroid Hormone Receptor beta Antagonism Beta-lactamase (BLA) Follow-Up Assay, Ratio (AID 2283958)
Summary of the method: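 Beta-lactamase reporter ratio (460/530 nm, CCF4-AM substrate, 2 h room temperature) was read in TRb-bla HEK293T cells after 18 h compound treatment (11 concentrations, triplicate) at 37C in 2% charcoal-stripped FBS medium. Loss of signal fitted against DMSO.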

[12] = TOX21_TRB_BLA_Antagonist_Followup_viability: Viability Assessment in the Tox21 Thyroid Hormone Receptor beta Antagonism Beta-lactamase (BLA) Follow-Up Assay (AID 2283961)
Summary of the method: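 In the same wells as the reporter read, cell health was gauged by CellTiter-Glo ATP luminescence, with signal loss indicating reduced viability. Cells had been exposed to test compounds for 18 h.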

[13] = TOX21_TR_RXR_BLA_Antagonist_Followup_viability: Viability Assessment in the Tox21 Thyroid Hormone Receptor beta Retinoid X Receptor alpha (RXRa) Antagonism Beta-lactamase (BLA) Follow-Up Assay (AID 2283979)
Summary of the method: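 RXRa-bla HEK293T cells (2,500/well, phenol red-free DMEM, 2% charcoal-stripped FBS) were attached 5 h, then exposed to compounds at 11 concentrations in triplicate for 16 h at 37C. Viability measured by CellTiter-Glo ATP luminescence, bidirectional fitting versus DMSO.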

Measured: outcome

Sequence of Cellular tumor antigen p53 (Homo sapiens) (P04637 whole entry, looked up): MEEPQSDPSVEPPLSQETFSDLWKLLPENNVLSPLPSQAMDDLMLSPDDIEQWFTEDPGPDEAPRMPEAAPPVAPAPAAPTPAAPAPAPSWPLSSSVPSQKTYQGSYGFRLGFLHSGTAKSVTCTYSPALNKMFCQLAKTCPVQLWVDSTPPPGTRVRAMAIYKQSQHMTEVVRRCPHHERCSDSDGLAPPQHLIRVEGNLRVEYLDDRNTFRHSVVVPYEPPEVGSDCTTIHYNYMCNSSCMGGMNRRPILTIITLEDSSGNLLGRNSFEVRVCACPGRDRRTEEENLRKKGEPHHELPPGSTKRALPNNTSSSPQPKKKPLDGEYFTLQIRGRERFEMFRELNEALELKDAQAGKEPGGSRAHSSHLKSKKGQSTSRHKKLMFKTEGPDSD
Sequence of THRB (gene 7068) (P10828 whole entry, looked up): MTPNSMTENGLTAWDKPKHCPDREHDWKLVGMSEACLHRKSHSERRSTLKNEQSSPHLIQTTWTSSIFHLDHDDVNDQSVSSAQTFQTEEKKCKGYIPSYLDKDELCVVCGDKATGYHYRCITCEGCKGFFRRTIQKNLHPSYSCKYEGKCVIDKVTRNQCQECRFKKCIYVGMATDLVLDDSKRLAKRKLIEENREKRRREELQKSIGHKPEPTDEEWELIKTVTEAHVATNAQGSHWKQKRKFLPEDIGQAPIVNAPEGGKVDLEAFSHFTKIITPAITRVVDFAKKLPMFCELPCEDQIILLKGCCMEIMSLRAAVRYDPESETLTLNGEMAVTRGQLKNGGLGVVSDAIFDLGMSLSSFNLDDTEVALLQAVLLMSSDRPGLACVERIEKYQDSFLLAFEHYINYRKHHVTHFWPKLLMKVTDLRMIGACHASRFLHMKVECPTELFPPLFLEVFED
Sequence of THRA (gene 7067) (P10827 whole entry, looked up, the tested form may be a part): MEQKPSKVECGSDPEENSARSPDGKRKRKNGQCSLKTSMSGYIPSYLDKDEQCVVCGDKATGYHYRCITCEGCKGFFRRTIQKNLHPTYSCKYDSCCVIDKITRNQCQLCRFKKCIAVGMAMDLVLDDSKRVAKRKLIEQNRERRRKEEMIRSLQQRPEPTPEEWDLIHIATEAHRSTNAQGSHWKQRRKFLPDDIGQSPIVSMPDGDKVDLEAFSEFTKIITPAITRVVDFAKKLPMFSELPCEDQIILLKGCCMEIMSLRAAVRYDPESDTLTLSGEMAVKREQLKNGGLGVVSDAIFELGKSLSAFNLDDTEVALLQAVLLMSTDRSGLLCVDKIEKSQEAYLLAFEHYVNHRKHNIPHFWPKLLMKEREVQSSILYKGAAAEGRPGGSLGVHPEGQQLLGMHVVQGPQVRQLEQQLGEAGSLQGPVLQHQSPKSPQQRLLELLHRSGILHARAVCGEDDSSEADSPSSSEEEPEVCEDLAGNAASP

CN[C@@H]1[C@H](O)[C@H](NC)[C@H]2O[C@@]3(O)C(=O)C[C@@H](C)O[C@H]3O[C@@H]2[C@H]1O
inactive: [1] | [2] | [3] | [4] | [5] | [6] | [7]

CCCCCCCCCI
inactive: [1] | [2] | [3] | [4] | [5] | [6] | [7]

CC(O)C(CO)C(C)O (stereo not given)
inactive: [1] | [2] | [3] | [4] | [5] | [6] | [7]

Nc1ccc(N=Nc2ccccc2)c(N)c1
inactive: [1] | [2] | [3] | [4] | [5] | [6] | [7]

CCN1CCCC1CNC(=O)c1cc(S(=O)(=O)CC)ccc1OC (stereo not given)
inactive: [1] | [2] | [3] | [4] | [5] | [8] | [7]

COC(=O)c1ccc(C(=O)O)cc1
inactive: [1] | [2] | [3] | [4] | [5] | [6] | [7]

CC(C)N=C(N)/N=C(\N)Nc1ccc(Cl)cc1
not listed: [6]
inactive: all other assays above

CC(C)(S)C(=O)N[C@@H](CS)C(=O)O
inactive: [1] | [2] | [3] | [4] | [5] | [8] | [7]

Nc1nc2[nH]cc(CCc3ccc(C(=O)N[C@@H](CCC(=O)O)C(=O)O)cc3)c2c(=O)[nH]1
inactive: [1] | [2] | [3] | [4] | [5] | [8] | [7]

COc1cc2[nH]c(C)c(CCN3CCN(c4ccccc4)CC3)c2cc1OC
inactive: [1] | [2] | [3] | [4] | [5] | [6]

C[CH2][Ge]([Cl])([CH2]C)[CH2]C
inactive: [1] | [2] | [3] | [4] | [5] | [6]

— PubChem BioAssay (EPA / NIEHS)
